# Compound activity (PubChem)
# The full list was thinned out, with hits kept by preference.
# KDM5B inhibitor = inhibitors of human KDM5B histone demethylase | KDM5B demethylase, FDH-coupled NADH fluorescence (FDH is formaldehyde dehydrogenase) | Potency, µM (top dose mostly 57.7 µM), hits mostly inhibitors | actives 2.6% (n = 220,000); active means well fitted inhibition curve with a large enough effect; further: 0% is about no effect; nearly all actives have a fitted effect of over 70% in size
# Target sequence (Q9UGL1 whole entry, looked up): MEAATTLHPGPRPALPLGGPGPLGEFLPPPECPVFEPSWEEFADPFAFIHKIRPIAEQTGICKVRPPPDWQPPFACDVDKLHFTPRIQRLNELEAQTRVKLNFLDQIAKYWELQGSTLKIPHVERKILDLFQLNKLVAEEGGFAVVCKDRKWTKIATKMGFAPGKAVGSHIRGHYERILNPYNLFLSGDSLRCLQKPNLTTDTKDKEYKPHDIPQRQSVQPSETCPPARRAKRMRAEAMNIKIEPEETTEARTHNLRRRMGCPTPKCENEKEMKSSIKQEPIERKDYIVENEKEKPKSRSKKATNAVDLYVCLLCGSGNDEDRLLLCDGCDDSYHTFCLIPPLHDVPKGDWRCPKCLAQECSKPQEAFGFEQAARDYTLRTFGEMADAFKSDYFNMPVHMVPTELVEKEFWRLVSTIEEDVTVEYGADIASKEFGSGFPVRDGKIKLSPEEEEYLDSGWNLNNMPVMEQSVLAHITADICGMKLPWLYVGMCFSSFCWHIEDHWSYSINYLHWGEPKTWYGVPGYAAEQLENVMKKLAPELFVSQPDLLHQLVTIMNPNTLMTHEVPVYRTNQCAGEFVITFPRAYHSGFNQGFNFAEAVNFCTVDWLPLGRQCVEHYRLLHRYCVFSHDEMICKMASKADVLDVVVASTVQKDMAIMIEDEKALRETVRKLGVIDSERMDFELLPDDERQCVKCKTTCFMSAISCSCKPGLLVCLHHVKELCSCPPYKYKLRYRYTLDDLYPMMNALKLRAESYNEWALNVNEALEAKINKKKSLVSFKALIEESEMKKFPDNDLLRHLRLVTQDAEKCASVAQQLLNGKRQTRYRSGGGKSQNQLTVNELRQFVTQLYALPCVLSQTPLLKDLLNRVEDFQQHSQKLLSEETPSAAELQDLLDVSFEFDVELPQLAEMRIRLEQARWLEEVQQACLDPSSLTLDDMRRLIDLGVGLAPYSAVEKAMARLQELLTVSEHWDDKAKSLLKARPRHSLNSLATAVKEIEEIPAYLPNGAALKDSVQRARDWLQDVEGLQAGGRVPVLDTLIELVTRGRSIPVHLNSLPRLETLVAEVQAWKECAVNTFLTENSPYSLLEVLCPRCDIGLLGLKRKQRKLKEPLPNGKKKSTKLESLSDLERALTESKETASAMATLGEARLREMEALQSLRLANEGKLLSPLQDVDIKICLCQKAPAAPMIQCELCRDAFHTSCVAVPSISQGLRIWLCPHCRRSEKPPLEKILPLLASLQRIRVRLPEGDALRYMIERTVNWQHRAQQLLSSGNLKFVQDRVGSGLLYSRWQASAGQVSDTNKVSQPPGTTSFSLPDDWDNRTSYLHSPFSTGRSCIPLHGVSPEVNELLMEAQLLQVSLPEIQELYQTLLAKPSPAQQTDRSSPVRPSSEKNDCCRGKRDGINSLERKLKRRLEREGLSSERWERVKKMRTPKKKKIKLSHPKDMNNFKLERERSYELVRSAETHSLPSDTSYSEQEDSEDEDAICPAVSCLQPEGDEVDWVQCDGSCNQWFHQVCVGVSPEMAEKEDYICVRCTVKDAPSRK
#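 Coupled FDH/NAD⁺ fluorescence readout. KDM5BΔAP 200 nM final; compound titration, 10 min RT preincubation; substrate mix 12.5 µM H3K4me3, 25 µM 2-OG, 50 µM Fe(II), 100 µM ascorbate, 0.25 mM NAD⁺, 0.25 U/mL FDH; ΔRFU over 30 min.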
# Active calls of the source: *; i = inactive. Potency means the concentration at half of the fitted maximal effect.
SMILES,KDM5B inhibitor
COc1ncccc1CNC(=O)Nc1ccc(Br)c(C)c1,i
CN(C)Cc1nnc(C2CC(NC(=O)c3ccn(C)c(=O)c3)C2)n1C (stereo not given),32µM*
O=S(=O)(NCC1(c2ccccc2)CC1)c1ccccc1F,i
O=C(Nc1ccccc1Cl)C1CCN(c2ncnc3onc(-c4ccc(F)cc4)c23)CC1,i
c1ccc(CN2CCC[C@H]2c2nc(-c3ccc(-n4ccnc4)nc3)no2)cc1,i
Cn1cc(-c2ccncc2)cc1C(=O)N1CCN(c2ccccn2)CC1,i
CN1CCN(c2cc(=O)c3ccnc(-c4ccc(CO)cc4)c3o2)CC1,35µM*
COc1ccc(-c2cc3c(=O)n(CCNC(=O)c4ccc(OC)nc4)ccn3n2)cc1,11µM*
O=C(Cc1c[nH]c2ccccc12)OC/C=C/c1ccccc1,i
CCOc1nc2ccccc2nc1N1CCC(C(=O)NCc2cccc(C)c2)CC1,i
Cc1nc(N2CCC(NC(=O)c3ccccn3)CC2)cc(C(F)(F)F)n1,i
O=C(O)CCCC(=O)c1ccc2c(c1)OCCOCCOCCOCCO2,i
O=C(O)CNS(=O)(=O)c1ccc(Br)cc1,i
Cc1oc2c(c1C(=O)NCCN1CCOCC1)CN(Cc1cccc(F)c1)CC2,i
O=[S+]1([O-])NC2(CCN(Cc3ccsc3)CC2)COc2ccccc21,i
COc1cc(/C=C/c2nc(C#N)c(NCc3ccco3)o2)cc(OC)c1OC,i
COc1ccc(-c2noc(-c3ccc(Br)o3)n2)cc1,i
CC(C)CC(=O)N1CCN(Cc2ccncc2)CC1,i
CCN(CC)S(=O)(=O)c1ccc2nc(N)sc2c1,i
Cc1sc(-c2cccc(O)c2)nc1-c1ccccc1,i
CC(C)c1noc(CC2CCN(C(=O)c3ccccc3Cl)CC2)n1,i
C[C@@H]1CN(C(=O)c2cnc3c(O)cccn3c2=O)CC[C@@]1(O)C1CCC1,32µM*
CC1CCN(CC(=O)NCCC2=CCCCC2)CC1,i
Cc1ccc2c(c1)NC(SCC(=O)Nc1cccc(Br)c1)=NS2(=O)=O,i
COc1ccc(CC(=O)N2CCCN(c3cc(-c4ccccc4)[nH]n3)CC2)cc1,22µM*
SMILES,KDM5B inhibitor
Cc1ccccc1NC(=O)N1CCC(CCNC(=O)C2CC2)CC1,i
N#Cc1ccc(C(=O)Oc2ccc(Br)cc2)cc1,i
CCOCCCNC(=O)c1c(C)noc1-c1ccc(OC)cc1,i
O=C(C1CCCCC1)N1CCCC2(CC(c3cccc(C(F)(F)F)c3)=NO2)C1 (stereo not given),i
COc1ccc(-c2noc([C@@H]3CCCN3C(=O)Cc3ccccc3)n2)cc1OC,i
CCC1CCCCN1C(=O)CN1C(=O)N(c2c(C)cccc2C)S(=O)(=O)c2ccccc21 (stereo not given),i
N#Cc1cccc(NC(=O)O[C@@H]2CO[C@H]3[C@@H]2OC[C@@H]3Nc2nccc(-c3cccc(F)c3)n2)c1,6.3µM*
Cc1noc(C)c1[S+](=O)([O-])N1CCCC2(C1)NC(=O)c1ccccc1O2 (stereo not given),i
Cc1ccc(-n2nc(C(=O)Nc3ccc(C)c(F)c3)c(=O)n(C)c2=O)cc1,i
CC(C)(C)CC(=O)Nc1nc2c(s1)C[C@@H]1[C@](C)(CO)[C@H](O)CC[C@@]1(C)[C@@H]2CC(=O)NCc1ccccc1,i
CSc1cccc(NC(=O)Cn2c(-c3ccc(Cl)cc3)nc(C)c(CCO)c2=O)c1,i
Cc1cccc(C(C)C)c1NC(=O)CCc1ncc(-c2ccc(F)cc2F)o1,i
CCC(=O)N1CCN(c2nc3c(s2)CC(C(=O)NCc2ccc(C)o2)CC3)CC1 (stereo not given),25µM*
CCn1ccc(C(=O)N2CCC3(CC2)c2[nH]c4ccc(OC)cc4c2CCN3C)n1,22µM*
Brc1ccc(-c2ccn[nH]2)cc1,i
O=C(O)C(Cl)C12CC3CC(C1)CC(C(Cl)C(=O)O)(C3)C2 (stereo not given),i
COc1ccc2cc(/C=C(\NC(=O)c3ccccc3)C(=O)NCCO)c(Cl)nc2c1,i
COc1ccc2cc(-c3nc(-c4cccc(OC)c4OC)no3)c(=O)oc2c1,i
Cc1oc(-c2ccccc2Cl)nc1CSc1nc2ccncc2[nH]1,i
Cc1ccc(C(=O)N2CCC3(CC2)N=C(c2cccc(Br)c2)NO3)cc1,32µM*
COc1ccc2c(c1)CCN=C2C[C@H]1CN(C(=O)c2cccnc2)CC[C@H]1CC(=O)O,32µM*
CCCCCC1c2cc(c(O)cc2O)C(CCCCC)c2cc(c(O)cc2O)C(CCCCC)c2cc(c(O)cc2O)C(CCCCC)c2cc1c(O)cc2O (stereo not given),i
CC(C)(C)c1nnc(Nc2ccc(Br)cc2)[nH]c1=O,i
O=C(CC1CCN(S(=O)(=O)c2cccnc2)C1)NCc1ccccc1 (stereo not given),i
c1cncc(-c2cc(-c3ccc4cn[nH]c4c3)cn3cncc23)c1,35µM*
